# Paper PMC7862700, “An all-to-all approach to the identification of sequence-specific readers for epigenetic DNA modifications on cytosine”
# Tests used:
# Assay in all cases: DAPPL (digital affinity profiling via proximity ligation, sequencing); 10 mM Tris-HCl pH 7.5, 50 mM NaCl, 1 mM DTT, 4% glycerol, room temperature, 30 min; GST-TFs on glutathione beads, 16-mer random dsDNA library, 0.1% formaldehyde crosslink after washing; high values mean tight binding
# Details in all cases: protein: recombinant; tags: N-terminal GST; dsDNA, one strand shown
# ELK1 = molecular target: T1, ELK1 (Homo sapiens, UniProt P19419 1-428)
# T1 sequence: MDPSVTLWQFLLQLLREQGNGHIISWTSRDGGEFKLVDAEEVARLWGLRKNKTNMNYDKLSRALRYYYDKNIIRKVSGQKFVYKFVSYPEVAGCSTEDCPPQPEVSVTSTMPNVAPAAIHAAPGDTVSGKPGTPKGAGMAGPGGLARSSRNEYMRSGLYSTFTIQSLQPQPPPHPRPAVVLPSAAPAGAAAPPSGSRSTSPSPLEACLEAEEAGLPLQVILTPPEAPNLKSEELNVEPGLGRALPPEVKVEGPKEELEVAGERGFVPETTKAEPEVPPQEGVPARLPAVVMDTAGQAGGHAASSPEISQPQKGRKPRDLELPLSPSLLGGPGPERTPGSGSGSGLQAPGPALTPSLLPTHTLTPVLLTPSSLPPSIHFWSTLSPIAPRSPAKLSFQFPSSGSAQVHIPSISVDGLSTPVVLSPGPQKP
# Outline: (§1)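 Sequencing on an Illumina NextSeq500 followed washing, crosslinking with 0.1% formaldehyde, proximity ligation (BsaI/T4 ligase, 1 h, 37 °C) and PCR amplification of pools that had been incubated for 30 min at room temperature with 200 nmole of a random double-stranded 16-mer DNA library in Tris/NaCl/DTT/glycerol buffer. Each pool held DNA-barcoded human transcription factors, expressed in yeast as GST fusions and captured on glutathione beads, plus a tag-only sample. Binding signal is a hexamer's read frequency for a factor divided by its frequency in the tag-only sample.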
# GABPA = molecular target: T2, GABPA (Homo sapiens, UniProt Q06546 1-454)
# T2 sequence: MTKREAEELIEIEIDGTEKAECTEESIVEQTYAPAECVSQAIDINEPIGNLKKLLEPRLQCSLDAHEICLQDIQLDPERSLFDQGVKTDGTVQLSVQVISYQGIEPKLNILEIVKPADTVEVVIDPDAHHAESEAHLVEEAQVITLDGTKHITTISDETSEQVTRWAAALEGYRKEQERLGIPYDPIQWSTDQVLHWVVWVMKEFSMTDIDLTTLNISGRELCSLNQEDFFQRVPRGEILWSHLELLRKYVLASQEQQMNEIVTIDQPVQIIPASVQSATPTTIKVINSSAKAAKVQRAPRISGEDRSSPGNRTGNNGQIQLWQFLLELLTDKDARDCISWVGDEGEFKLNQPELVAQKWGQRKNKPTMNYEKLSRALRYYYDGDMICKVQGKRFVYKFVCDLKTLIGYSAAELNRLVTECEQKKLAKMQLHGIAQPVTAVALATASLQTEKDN
# Outline: as §1
# ERG = molecular target: T3, ERG (Homo sapiens, UniProt P11308 1-479)
# T3 sequence: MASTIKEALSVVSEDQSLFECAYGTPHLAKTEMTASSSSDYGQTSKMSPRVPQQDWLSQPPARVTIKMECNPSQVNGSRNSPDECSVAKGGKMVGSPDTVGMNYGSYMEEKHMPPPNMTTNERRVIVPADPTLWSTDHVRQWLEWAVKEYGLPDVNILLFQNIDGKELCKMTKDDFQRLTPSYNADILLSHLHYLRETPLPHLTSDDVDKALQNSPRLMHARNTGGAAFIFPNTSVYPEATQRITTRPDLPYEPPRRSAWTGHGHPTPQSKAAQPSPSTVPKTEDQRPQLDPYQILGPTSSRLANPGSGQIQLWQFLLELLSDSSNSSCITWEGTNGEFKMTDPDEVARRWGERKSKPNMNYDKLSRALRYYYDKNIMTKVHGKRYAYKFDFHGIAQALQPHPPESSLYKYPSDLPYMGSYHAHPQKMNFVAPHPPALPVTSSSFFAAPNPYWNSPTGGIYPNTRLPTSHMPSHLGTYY
# Outline: as §1
# ELF1 = ELF1 (Homo sapiens, UniProt P32519 1-619)
# ELF1, sequence (P32519 whole entry): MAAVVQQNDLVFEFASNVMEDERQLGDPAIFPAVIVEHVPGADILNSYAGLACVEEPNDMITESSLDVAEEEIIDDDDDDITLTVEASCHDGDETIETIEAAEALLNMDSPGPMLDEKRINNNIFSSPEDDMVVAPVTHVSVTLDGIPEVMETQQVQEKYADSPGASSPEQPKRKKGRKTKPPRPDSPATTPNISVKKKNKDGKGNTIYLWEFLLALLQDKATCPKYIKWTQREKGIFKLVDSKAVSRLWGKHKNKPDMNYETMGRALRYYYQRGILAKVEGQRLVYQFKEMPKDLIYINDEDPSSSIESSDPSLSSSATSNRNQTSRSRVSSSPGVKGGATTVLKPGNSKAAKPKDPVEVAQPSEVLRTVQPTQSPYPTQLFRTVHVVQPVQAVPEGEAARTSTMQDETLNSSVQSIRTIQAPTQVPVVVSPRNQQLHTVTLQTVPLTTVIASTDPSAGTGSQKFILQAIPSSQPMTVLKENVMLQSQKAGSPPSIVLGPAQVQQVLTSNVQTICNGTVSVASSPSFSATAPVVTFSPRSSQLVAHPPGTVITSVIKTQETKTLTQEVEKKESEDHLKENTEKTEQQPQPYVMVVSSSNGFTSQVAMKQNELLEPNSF
# Outline: as §1
# EHF = molecular target: T4, EHF (Homo sapiens, UniProt Q9NZC4 1-300)
# T4 sequence: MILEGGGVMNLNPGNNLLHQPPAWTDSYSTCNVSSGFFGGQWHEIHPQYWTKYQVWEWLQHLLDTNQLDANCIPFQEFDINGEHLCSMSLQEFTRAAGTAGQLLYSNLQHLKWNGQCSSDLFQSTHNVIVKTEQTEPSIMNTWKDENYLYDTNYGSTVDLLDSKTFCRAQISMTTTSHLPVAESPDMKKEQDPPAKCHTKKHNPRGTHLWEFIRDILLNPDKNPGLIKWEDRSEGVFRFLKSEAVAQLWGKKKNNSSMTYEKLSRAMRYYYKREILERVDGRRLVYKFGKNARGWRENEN
# Outline: as §1
# SPIB = SPIB (Homo sapiens, UniProt Q01892 1-262)
# SPIB, sequence (Q01892 whole entry): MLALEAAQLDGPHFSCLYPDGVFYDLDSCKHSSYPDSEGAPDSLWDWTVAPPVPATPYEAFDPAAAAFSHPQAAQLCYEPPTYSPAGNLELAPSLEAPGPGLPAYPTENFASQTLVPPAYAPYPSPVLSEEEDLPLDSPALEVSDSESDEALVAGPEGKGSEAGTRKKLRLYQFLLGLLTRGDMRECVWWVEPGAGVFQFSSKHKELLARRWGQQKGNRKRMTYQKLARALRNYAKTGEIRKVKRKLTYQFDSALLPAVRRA
# Outline: as §1
# FEV = molecular target: T5, FEV (Homo sapiens, UniProt Q99581 1-238)
# T5 sequence: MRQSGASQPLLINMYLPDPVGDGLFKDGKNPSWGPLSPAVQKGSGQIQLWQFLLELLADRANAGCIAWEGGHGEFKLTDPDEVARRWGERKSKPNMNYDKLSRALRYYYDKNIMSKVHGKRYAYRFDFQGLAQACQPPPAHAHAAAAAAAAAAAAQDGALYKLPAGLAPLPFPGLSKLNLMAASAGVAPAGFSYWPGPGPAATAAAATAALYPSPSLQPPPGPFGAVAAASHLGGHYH
# Outline: as §1
# ETV5 = ETV5 (Homo sapiens, UniProt P41161 1-510)
# ETV5, sequence (P41161 whole entry): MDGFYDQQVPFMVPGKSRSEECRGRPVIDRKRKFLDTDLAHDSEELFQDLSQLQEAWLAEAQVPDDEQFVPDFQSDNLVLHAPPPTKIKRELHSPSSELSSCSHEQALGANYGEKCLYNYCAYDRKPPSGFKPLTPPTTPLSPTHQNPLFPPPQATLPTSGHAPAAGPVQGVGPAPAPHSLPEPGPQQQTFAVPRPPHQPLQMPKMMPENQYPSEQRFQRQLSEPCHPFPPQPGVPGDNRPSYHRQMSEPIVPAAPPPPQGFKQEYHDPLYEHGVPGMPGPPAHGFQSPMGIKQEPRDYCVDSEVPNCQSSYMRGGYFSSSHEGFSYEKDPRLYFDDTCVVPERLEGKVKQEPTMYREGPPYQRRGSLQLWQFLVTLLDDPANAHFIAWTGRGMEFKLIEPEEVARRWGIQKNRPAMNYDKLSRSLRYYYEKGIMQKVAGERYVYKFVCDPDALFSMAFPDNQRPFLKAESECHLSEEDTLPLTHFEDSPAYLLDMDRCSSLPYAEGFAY
# Outline: as §1
# ELF4 = ELF4 (Homo sapiens, UniProt Q99607 1-663)
# ELF4, sequence (Q99607 whole entry): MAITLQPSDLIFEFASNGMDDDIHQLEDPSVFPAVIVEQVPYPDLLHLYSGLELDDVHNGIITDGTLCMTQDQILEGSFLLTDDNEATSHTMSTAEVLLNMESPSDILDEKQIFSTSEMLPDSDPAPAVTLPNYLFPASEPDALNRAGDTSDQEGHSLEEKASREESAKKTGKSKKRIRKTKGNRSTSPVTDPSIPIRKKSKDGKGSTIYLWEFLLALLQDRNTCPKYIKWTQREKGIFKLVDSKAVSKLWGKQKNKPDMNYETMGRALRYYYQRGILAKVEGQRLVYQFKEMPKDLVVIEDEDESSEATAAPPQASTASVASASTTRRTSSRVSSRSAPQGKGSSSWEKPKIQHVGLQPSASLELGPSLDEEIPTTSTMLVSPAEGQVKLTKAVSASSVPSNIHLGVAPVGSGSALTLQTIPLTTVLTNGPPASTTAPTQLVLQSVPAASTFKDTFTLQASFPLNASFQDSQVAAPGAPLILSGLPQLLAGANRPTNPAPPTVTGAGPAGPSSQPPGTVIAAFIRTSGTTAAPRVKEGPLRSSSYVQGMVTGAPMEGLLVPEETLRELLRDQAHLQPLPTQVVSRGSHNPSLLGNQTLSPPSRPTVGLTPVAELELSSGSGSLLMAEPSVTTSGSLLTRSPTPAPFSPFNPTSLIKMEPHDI
# Outline: as §1
# ELK4 = molecular target: T6, ELK4 (Homo sapiens, UniProt P28324-2 1-405)
# T6 sequence: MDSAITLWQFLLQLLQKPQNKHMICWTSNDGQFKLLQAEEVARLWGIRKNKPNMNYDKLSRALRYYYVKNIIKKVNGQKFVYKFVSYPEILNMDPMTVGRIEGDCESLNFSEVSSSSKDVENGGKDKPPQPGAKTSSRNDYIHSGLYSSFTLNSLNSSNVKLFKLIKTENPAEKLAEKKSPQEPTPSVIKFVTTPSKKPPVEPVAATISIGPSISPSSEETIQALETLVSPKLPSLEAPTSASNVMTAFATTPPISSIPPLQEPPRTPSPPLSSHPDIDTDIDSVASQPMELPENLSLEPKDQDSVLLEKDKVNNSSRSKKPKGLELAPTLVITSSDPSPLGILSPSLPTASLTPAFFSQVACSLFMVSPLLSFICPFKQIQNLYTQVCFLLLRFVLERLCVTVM
# Outline: as §1
sequence,measurement,setting,value
ATGCCA,binding signal,ELK1,"1.06 fold enrichment (6-mer frequency, TF over GST control)"
same,binding signal,GABPA,"1.02 fold enrichment (6-mer frequency, TF over GST control)"
same,binding signal,ERG,"1.04 fold enrichment (6-mer frequency, TF over GST control)"
same,binding signal,ELF1,"1.07 fold enrichment (6-mer frequency, TF over GST control)"
same,binding signal,EHF,"1.05 fold enrichment (6-mer frequency, TF over GST control)"
same,binding signal,SPIB,"1.03 fold enrichment (6-mer frequency, TF over GST control)"
same,binding signal,FEV,"1.04 fold enrichment (6-mer frequency, TF over GST control)"
same,binding signal,ETV5,"1.05 fold enrichment (6-mer frequency, TF over GST control)"
same,binding signal,ELF4,"1.09 fold enrichment (6-mer frequency, TF over GST control)"
same,binding signal,ELK4,"1.02 fold enrichment (6-mer frequency, TF over GST control)"
